Source: PubChem
The entries come from a sample that favours hits as a whole.
Dicer processing = human Dicer pre-microRNA cleavage inhibition; cat-ELCCA pre-miR-21 Dicer processing, chemiluminescence; active compounds read high; z-score at 25 µM; hit rate 6% among 47,000; AID 1347074; in the data active = z-score above about 3, passing the limit was not always enough;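 also: plate controls were vehicle for no effect and no enzyme for full effect; higher signal means more uncleaved substrate so more Dicer inhibition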
An asterisk follows results filed as active.

How did COc1ccc(C(=O)CSc2nnc(-c3ccccc3)n2C)cc1 do in these assays?
Dicer processing: -1.29

Results for Cc1cc(Nc2ccc(F)cc2F)nc(N)n1 ?
Dicer processing: 2.08

Results for Cc1ccc(S(=O)(=O)NNC(=S)Nc2cc(C(F)(F)F)cc(C(F)(F)F)c2)cc1 ?
Dicer processing: 3.69*

What do the screens show for `COc1ccccc1N1CCN(C(=S)NC(C)(C)C)CC1`?
Dicer processing: 0.26

What do the screens show for `CCOC(=O)CN(C(=O)CSc1nc(C)cc(C)c1C#N)c1ccccc1C`?
Dicer processing: -2.97

Results for Cc1cc(Nc2ccccc2C)c2cccc(C)c2n1 ?
Dicer processing: -1.15

What do the screens show for `Cc1cccc(C)c1NC(=O)CSc1c(Cl)cccc1[N+](=O)[O-]`?
Dicer processing: -0.4

What do the screens show for `COCCNC(=O)CSc1nc(-c2ccco2)cc(C(F)(F)F)n1`?
Dicer processing: -0.49

How did CC(=O)C1C(=O)c2c(Cl)c(Cl)c(Cl)c(Cl)c2C1=O do in these assays?
Dicer processing: 5.12*

How did COc1ccccc1N1C(=O)C2C3c4ccccc4C(c4ccccc43)C2C1=O (configuration not stated) do in these assays?
Dicer processing: -0.08

Results for Cc1nc2c(C)cccc2c2c1CCN2c1cccc(C(F)(F)F)c1 ?
Dicer processing: -1.21

Results for COC(=O)C(O)(NC(=O)c1ccccc1Cl)C(F)(F)F (configuration not stated) ?
Dicer processing: 3.85*

How did O=C(O)CCCc1ccc2ccc3cccc4ccc1c2c34 do in these assays?
Dicer processing: 4.03*

What do the screens show for `O=c1c(=CNc2ccccc2)c(=O)c2cccc3cccc1c32`?
Dicer processing: 0.59

How did COc1ccc(C2NC(=O)c3c(sc4c3CCCC4)N2)cc1 (configuration not stated) do in these assays?
Dicer processing: -1.21

How did CC1=C(C(=O)Nc2ccccc2)C(c2cccs2)C(C#N)=C(SCC(N)=O)N1 (configuration not stated) do in these assays?
Dicer processing: 1.4

Results for CN(C1=NS(=O)(=O)c2ccccc21)c1ccc(O)cc1 ?
Dicer processing: 0.09

What do the screens show for `O=C(NCc1ccccc1)NCc1ccccc1`?
Dicer processing: 3.64*

How did COc1cc(-n2c(SCC(=O)c3ccc(Cl)cc3)nc3ccccc3c2=O)c(OC)cc1Cl do in these assays?
Dicer processing: 3.82*

How did COc1ccccc1C1Nc2c(C)cc(C)cc2-c2cc(C)nn21 (configuration not stated) do in these assays?
Dicer processing: 2.9

What do the screens show for `Cc1ccc(/C=C/c2onc(C)c2[N+](=O)[O-])o1`?
Dicer processing: -1.28

Results for O=C(Nc1ccc(F)cc1F)c1ccc2ncccc2c1 ?
Dicer processing: 1.11

How did COC(=O)C(C)(C)S(=O)(=O)c1ccc(C(F)(F)F)cn1 do in these assays?
Dicer processing: -0.28

What do the screens show for `Cc1ccc(/C(O)=C2/C(=O)C(=O)N(CC(C)O)C2c2cccc(F)c2)cc1` (configuration not stated)?
Dicer processing: -1.07

Results for CCOC(=O)c1ccc2nc(C(F)(F)F)nc(N3CC(C)OC(C)C3)c2c1 (configuration not stated) ?
Dicer processing: -1.6

How did O=c1ccn2c(n1)OC1[C@@H](O)[C@@H](CO)O[C@H]12 (some centres not stated) do in these assays?
Dicer processing: 1.64

What do the screens show for `Cn1c(=O)[nH]c(=O)c2c1nc(NCc1ccco1)n2Cc1ccc(F)cc1`?
Dicer processing: -2.74

How did O=S(=O)(NCc1ccccc1)c1cc(Br)c(Br)s1 do in these assays?
Dicer processing: 0.96

Results for CCOC(=O)c1sc(SC)c2c1CCC=C2 ?
Dicer processing: -1.36

Results for COc1ccc(-c2cnn3c(N)c(-c4ccccc4)cnc23)cc1OC ?
Dicer processing: 0.13

How did CC1CN(c2ccc(S(N)(=O)=O)cc2[N+](=O)[O-])CC(C)O1 (configuration not stated) do in these assays?
Dicer processing: 0.31

Results for Nc1cccc(-c2nc3ccccc3o2)c1 ?
Dicer processing: 0.17

What do the screens show for `CC(=O)Nc1ccc2c(c1)[n+](C)c(C)n2-c1ccccc1`?
Dicer processing: 0.47

Results for CC1CCN(Cc2c(O)ccc3ccccc23)CC1 ?
Dicer processing: 1.65

How did Cc1ccccc1-c1nc(NC(=O)CSc2nnc3ccccn23)ns1 do in these assays?
Dicer processing: 3.51*

How did CCOC(=O)CSc1nc(C2CC2)cc(-c2ccccc2)c1C#N do in these assays?
Dicer processing: 3.72*

What do the screens show for `O=S(=O)(NC1CCN(Cc2ccccc2)CC1)c1cccs1`?
Dicer processing: 10.4

Results for Cc1cc(C2CCCCC2)ccc1O ?
Dicer processing: 5.63*

Results for C(#Cc1ccccc1)CNCCc1c[nH]c2ccccc12 ?
Dicer processing: 4.09*

Results for CC1(C)CC(=O)C2=C(C1)OC1=C(C(=O)CC(C)(C)C1)C2c1ccc(Br)cc1 ?
Dicer processing: 0.76

How did Cc1c(C(=O)/C=C/N(C)C)sc2ccccc12 do in these assays?
Dicer processing: -0.86

Results for O=c1oc(-c2ccc(Cl)cc2Cl)nc2ccc([N+](=O)[O-])cc12 ?
Dicer processing: 1.42

How did Cc1cc(C)n(C(=O)CN2C(=O)C3CCCCC3C2=O)n1 (configuration not stated) do in these assays?
Dicer processing: 4.84
